Assay [1] is described as follows: TOX21_p53_BLA_p2_viability: Viability Assessment in the Tox21 HCT-116 p53 Agonism Beta-lactamase Assay, Phase 2 (AID 2283591).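 Further: actives lower the ATP signal meaning cytotoxicity.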 In short, it runs like this:
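HCT-116 p53-bla cells (4000/well) rested 5 h at 37C, then received compounds in DMSO (217-fold dilution) for 16 h at 37C, 5% CO2. After the CCF4 read, CellTiter-Glo was added; ATP luminescence was read after 30 min at room temperature.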

Assay [2] has as its target Cellular tumor antigen p53 (Homo sapiens) (UniProt P04637). Kind of assay: TOX21_p53_BLA_p2_ratio: Tox21 HCT-116 p53 Agonism Beta-lactamase Assay, Ratio, Phase 2 (AID 2283592). In short, it runs like this:
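First, HCT116 reporter cells settle for 5 h at 37C. Next, DMSO compound solutions are pinned in (217-fold dilution) and left 16 h. Finally, CCF4-AM substrate is loaded 2 h at room temperature and the 460/530 nm ratio read.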

Assay [3] is described as follows: TOX21_p53_BLA_p3_viability: Viability Assessment in the Tox21 HCT-116 p53 Agonism Beta-lactamase Assay, Phase 3 (AID 2283593).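 Further: cells exposed to compound for 16 h before reading.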 A digest of the protocol:
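HCT-116 cells (4000/well) rested 5 h at 37C, then got DMSO compounds by pin tool (217-fold dilution) for 16 h at 37C, 5% CO2. After the bla read, CellTiter-Glo was added and luminescence read at 30 min, room temperature.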

Assay [4] has as its target Cellular tumor antigen p53 (Homo sapiens) (UniProt P04637). Description: TOX21_p53_BLA_p3_ratio: Tox21 HCT-116 p53 Agonism Beta-lactamase Assay, Ratio, Phase 3 (AID 2283596). In short, it runs like this: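 Cells were seeded at 4000/well, rested 5 h at 37C, then dosed with DMSO compound solutions (217-fold dilution) for 16 h. CCF4-AM substrate was loaded for 2 h at room temperature, and the 460/530 nm emission ratio was fitted for gain of signal versus DMSO.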

Assay [5] in a line: TOX21_p53_BLA_p4_viability: Viability Assessment in the Tox21 HCT-116 p53 Agonism Beta-lactamase Assay, Phase 4 (AID 2283597).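 Further: hits lower the luminescence signal meaning cytotoxicity.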 In short, it runs like this: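 4000 HCT116 cells per well; 5 h attachment; compounds from DMSO, 217-fold dilution; 16 h at 37C. Then CCF4-AM, 2 h RT, followed by CellTiter-Glo, 30 min RT, luminescence. Decrease = cytotoxicity.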
Assay [6] deals with Cellular tumor antigen p53 (Homo sapiens) (UniProt P04637). Description: TOX21_p53_BLA_p5_ratio: Tox21 HCT-116 p53 Agonism Beta-lactamase Assay, Ratio, Phase 5 (AID 2283599). A digest of the protocol:
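HCT-116 cells carrying a p53-inducible beta-lactamase reporter were seeded at 4000 cells/well and dosed after 5 h with compound in DMSO (217-fold dilution). After 16 h at 37C, CCF4-AM substrate was added for 2 h, and the 460/530 nm emission ratio was scored as gain-of-signal versus DMSO.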

Assay [7] in a line: TOX21_p53_BLA_p5_viability: Viability Assessment in the Tox21 HCT-116 p53 Agonism Beta-lactamase Assay, Phase 5 (AID 2283600). A digest of the protocol:
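Decreased CellTiter-Glo luminescence denotes lost viability. Exposure: 16 h at 37C, 5% CO2, with compounds from DMSO stocks diluted 217-fold in wells of 4000 cells.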

The structures appear in SMILES notation. Several values for one entry are separate records, joined by “and”; a condition that tells them apart may be missing. Equal values may be shown once. Records with an inconclusive call do not appear. The source holds several records for some structures; these can differ, active in one and inactive in another. Activity calls are given as the source filed them. How the source made its calls: active means hit-call score of the fitted dose curve at least 0.9, where 1 is the maximum; inconclusive means response in the unintended direction; inactive means score below 0.9.

Chain of Cellular tumor antigen p53 (Homo sapiens) (P04637 whole entry, looked up): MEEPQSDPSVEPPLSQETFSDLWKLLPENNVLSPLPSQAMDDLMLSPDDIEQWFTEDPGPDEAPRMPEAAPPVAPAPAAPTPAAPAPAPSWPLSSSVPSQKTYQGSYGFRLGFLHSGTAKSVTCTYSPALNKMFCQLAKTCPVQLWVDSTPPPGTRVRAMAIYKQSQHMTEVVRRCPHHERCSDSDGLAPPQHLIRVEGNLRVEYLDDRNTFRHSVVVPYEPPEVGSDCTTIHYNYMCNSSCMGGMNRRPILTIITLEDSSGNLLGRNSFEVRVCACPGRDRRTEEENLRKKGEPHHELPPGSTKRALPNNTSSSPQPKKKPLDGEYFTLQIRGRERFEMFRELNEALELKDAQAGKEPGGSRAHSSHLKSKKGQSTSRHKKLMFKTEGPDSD

For `CC(S)C(=O)NCC(=O)O` (stereo unspecified), the result in assay [1], in assay [2], in assay [3], in assay [4], in assay [5] and in assay [6] was inactive. Further, the call in assay [7] was inactive.

As usually defined, the AC50 is the concentration at which the activity in the assay is half-maximal. For the molecule `CCCCCCCCOc1ccc(C(=O)O)cc1`, the outcome in assay [1], in assay [2], in assay [5], in assay [6] and in assay [7] was inactive. Further, the half-maximal activity concentration (AC50) in assay [3] was 45.7 µM (active); in assay [4], 79.4 µM (active).

Regarding `CC(CN1CC(=O)NC(=O)C1)N1CC(=O)NC(=O)C1` (stereo unspecified), the result in assay [1], in assay [3], in assay [4] and in assay [5] was inactive. Besides, the AC50 in assay [2] is 8.6 µM (active); in assay [6], 8.51 µM (active).

In the case of `CC(C)[C@H](N)C(=O)OCC(CO)OCn1cnc2c(=O)[nH]c(N)nc21` (stereo partly specified), the molecule was classed as inactive in assay [1], in assay [2], in assay [3], in assay [4], in assay [5] and in assay [6]. Besides, the molecule was classed as inactive in assay [7].

With `CC(=O)Oc1ccc(C(c2ccc(OC(C)=O)cc2)c2ccccn2)cc1`, the molecule was called inactive in assay [1], in assay [3], in assay [6] and in assay [7]. The AC50 in assay [2] was 11.4 µM (active) and 2.16 µM (active); in assay [4], 1.55 µM (active) and 3.98 µM (active); in assay [5], 1.4 µM (active) and 2.68 µM (active); in assay [6] it was 1.18 µM (active).

Consider `CNC[C@H](O)c1ccc(O)c(O)c1`, for which the outcome in assay [1], in assay [2], in assay [3], in assay [4], in assay [5] and in assay [6] was inactive. Also, in assay [7], the call was inactive.

As to `CCO[Si](C)(CCCOCC1CO1)OCC` (stereo unspecified), the call in assay [1], in assay [2], in assay [3], in assay [4], in assay [5] and in assay [6] was inactive.

For `CC(=O)OC(C)C[N+](C)(C)C` (stereo unspecified), the molecule was classed as inactive in assay [1], in assay [2], in assay [3], in assay [4], in assay [5] and in assay [6]. Besides, the call in assay [7] was inactive.

As to `CN1CCN(CCCN2c3ccccc3Sc3ccc(C(F)(F)F)cc32)CC1`, the AC50 is 36.4 µM (active) in assay [1] and 33.9 µM (active) in assay [5]. Besides, the result in assay [2], in assay [3], in assay [4], in assay [6] and in assay [7] was inactive.

For `Cc1c(Cl)cccc1Nc1ncccc1C(=O)O`, the molecule was called inactive in assay [1], in assay [2], in assay [3], in assay [4], in assay [5] and in assay [6]. Besides, the call in assay [7] was inactive.

For `O=C(O)c1cc(O)c(O)c(O)c1`, the molecule was classed as inactive in assay [1], in assay [2], in assay [3], in assay [4], in assay [5] and in assay [6]. For the same molecule, the result in assay [7] was inactive.

With `Cc1ccsc1C(=CCCN1CCC[C@@H](C(=O)O)C1)c1sccc1C`, the outcome in assay [1], in assay [2], in assay [3], in assay [4], in assay [5] and in assay [6] was inactive. Besides, the result in assay [7] was inactive.

With `O=c1cc(CO)occ1O`, the outcome in assay [1], in assay [2], in assay [3], in assay [4], in assay [5] and in assay [6] was inactive. The result in assay [7] was inactive.

Turning to `O=C(CS)Nc1ccccc1`, the outcome in assay [1], in assay [2], in assay [3], in assay [4], in assay [5] and in assay [6] was inactive. The call in assay [7] was inactive.

In the case of `CC(=O)Nc1ccc(C=NNC(N)=S)cc1`, the call in assay [1], in assay [2], in assay [3], in assay [4], in assay [5] and in assay [6] was inactive.

As for `CC(C)=CCC/C(C)=C/CC/C(C)=C/CC/C(C)=C/CC1=C(C)C(=O)c2ccccc2C1=O`, the outcome in assay [1], in assay [2], in assay [3], in assay [4], in assay [5] and in assay [6] was inactive. Also, in assay [7], the outcome was inactive.

With `C=CCn1c(=O)n(CC=C)c(=O)n(CC=C)c1=O`, the result in assay [1], in assay [2], in assay [3], in assay [4], in assay [5] and in assay [6] was inactive. For the same molecule, in assay [7], the molecule was called inactive.

As to `CC(CNC1CCCCC1)OC(=O)c1ccccc1` (stereo unspecified), the molecule was classed as inactive in assay [1], in assay [2], in assay [3], in assay [4], in assay [5] and in assay [6]. In addition, the result in assay [7] was inactive.

Consider `CC(C)C(=O)OCC(=O)[C@@]12O[C@H](C3CCCCC3)O[C@@H]1C[C@H]1[C@@H]3CCC4=CC(=O)C=C[C@]4(C)[C@H]3[C@@H](O)C[C@@]12C`, for which the molecule was called inactive in assay [1], in assay [2], in assay [3], in assay [4], in assay [5] and in assay [6]. Further, in assay [7], the molecule was classed as inactive.

Turning to `Cc1cc(C)c(N=Nc2c(O)c(S(=O)(=O)O)cc3cc(S(=O)(=O)O)ccc23)cc1C`, the outcome in assay [1], in assay [2], in assay [3], in assay [4], in assay [5] and in assay [6] was inactive. Besides, the call in assay [7] was inactive.

For the molecule `Nc1cnn([C@@H]2O[C@H](CO)[C@@H](O)[C@H]2O)c(=O)n1`, the result in assay [1], in assay [3], in assay [5] and in assay [7] was inactive. For the same molecule, the results for the half-maximal activity concentration (AC50) in assay [2], in assay [4] and in assay [6] were 3.04 µM (active), 2.28 µM (active) and 6.26 µM (active), respectively.

Regarding `Nc1ccc(F)cc1F`, the molecule was classed as inactive in assay [1], in assay [2], in assay [3], in assay [4], in assay [5] and in assay [6]. In addition, the call in assay [7] was inactive.

For the molecule `OC[C@H]1O[C@@H](O[C@H]2[C@H](O)[C@@H](O)C(O)O[C@@H]2CO)[C@H](O)[C@@H](O)[C@@H]1O` (stereo partly specified), the outcome in assay [1], in assay [2], in assay [3], in assay [4], in assay [5] and in assay [6] was inactive. Also, the result in assay [7] was inactive.

In the case of `Clc1ccc(Cn2c(CN3CCCC3)nc3ccccc32)cc1`, the molecule was classed as inactive in assay [1], in assay [2], in assay [3], in assay [4], in assay [5] and in assay [6]. In addition, the outcome in assay [7] was inactive.

(Values after PubChem BioAssay (EPA / NIEHS).)
